Here are results for five compounds from PubChem BioAssay.

SMILES strings stand for the structures. Active and inactive are the calls of the source.

One experiment deals with Albumin (Bos taurus) (UniProt P02769). Put plainly: bovine serum albumin binders on microarray, profiling panel, artefact control for SMM control protein annotation, biochemical, small-molecule microarray, Alexa647 label, 635/667 nm fluorescence (AID 1118).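 Also: score merges 667 nm emission intensity and signal-to-noise per printed compound spot.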 The conditions noted are these: BSA-A647 binding, fluorescence 635 nm, higher = more signal.
Sequence of Albumin (Bos taurus) (P02769 whole entry, looked up): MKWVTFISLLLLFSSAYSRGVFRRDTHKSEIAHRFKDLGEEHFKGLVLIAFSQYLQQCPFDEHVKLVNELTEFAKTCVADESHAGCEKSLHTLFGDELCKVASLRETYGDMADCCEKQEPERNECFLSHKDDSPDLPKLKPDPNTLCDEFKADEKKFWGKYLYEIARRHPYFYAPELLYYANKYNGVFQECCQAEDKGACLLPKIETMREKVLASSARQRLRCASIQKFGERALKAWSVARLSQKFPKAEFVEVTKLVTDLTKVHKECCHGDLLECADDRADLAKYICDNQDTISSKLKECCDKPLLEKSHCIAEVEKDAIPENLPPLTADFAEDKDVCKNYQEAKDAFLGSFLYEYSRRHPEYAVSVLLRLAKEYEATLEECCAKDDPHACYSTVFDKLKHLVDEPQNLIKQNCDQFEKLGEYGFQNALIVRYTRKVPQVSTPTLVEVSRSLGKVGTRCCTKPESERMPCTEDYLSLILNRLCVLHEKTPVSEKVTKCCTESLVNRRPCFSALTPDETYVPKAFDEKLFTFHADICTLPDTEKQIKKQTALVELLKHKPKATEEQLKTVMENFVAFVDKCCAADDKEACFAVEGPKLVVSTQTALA
The nature of experiment [1]: small-molecule microarray binders of probe aXIP, primary screen, biochemical, NeuroSMM set, 635/667 nm fluorescence (AID 1119).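 Also: probe is the protein aXip251-270 applied at 1 µg/mL to compound-printed slides; binding of probe to printed compounds measured as 667 nm fluorescence plus signal to noise.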 Conditions: higher = more signal, called active from +8 up or from −8 down.
The nature of experiment [2]: small-molecule binders of probe aNOTCH3, primary screen, biochemical, small-molecule microarray, 635/667 nm fluorescence (AID 1120).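 Also: probe is a biotin-tagged antibody raised against NOTCH3 rather than NOTCH3 protein; score merges spot fluorescence near 667 nm with spot signal to noise.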 The conditions noted are these: higher = more signal.
The nature of experiment [3]: small-molecule binders of probe aNOTCH2, primary screen, biochemical, small-molecule microarray, 635/667 nm fluorescence (AID 1121).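 Also: score merges feature fluorescence read at 667 nm with its signal to noise.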 Conditions: higher = more signal.
Experiment [4] deals with Carbonic anhydrase 2 (Homo sapiens) (UniProt P00918). The experiment is described as follows: CAII small-molecule binders, profiling panel, biochemical, small-molecule microarray, Alexa647-labelled CAII (AID 1122). Conditions: CAII-A647 binding fluorescence, higher = more signal.
Experiment [5] can be described thus: COS7 lysate on small-molecule microarray, probe aHis, 635 nm (AID 1123).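 Also: z-score combines 667nm fluorescence intensity with signal-to-noise per printed compound spot.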 The conditions noted are these: COS7 cell lysate, fluorescence, higher = more signal.
A short description of experiment [6]: compound binding in COS7 lysate, probe aLAP1, primary screen, cell lysate, small-molecule microarray (AID 1124).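 Also: lysate comes from COS7 cells expressing LAP1 and is applied at 0.3 µg/mL; score merges spot fluorescence near 667 nm with signal-to-noise over triplicate slides.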 The conditions noted are these: probe aLAP1, fluorescence, higher = more signal.
The subject of the next experiment is Sam68 (KHDRBS1). Put plainly: Sam68 small-molecule binders, primary screen, biochemical, small-molecule microarray, 635 nm fluorescence (AID 1125).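 Also: score merges 667 nm channel intensity with signal to noise over triplicate slides.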 The conditions noted are these: small-molecule microarray binding, higher = more signal.
Experiment [7] concerns Chordin-like protein 2 (CHRDL2). Put plainly: CHRDL2 small-molecule binders, primary screen, biochemical, small-molecule microarray, 635 nm fluorescence (AID 1126).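 Also: printed compound slides probed with Chrdl2 protein at 4 µg/mL for 1 h at 4 C; score merges 667 nm emission intensity with signal to noise over three replicate slides.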 Conditions: small-molecule microarray binding, fluorescence 635 nm; higher = more signal.
In experiment [8] the target is Concanavalin-A (Canavalia ensiformis) (UniProt P02866). Put plainly: ConA small-molecule binders, primary screen, artefact control for SMM control protein annotation, biochemical, small-molecule microarray, Alexa647 label, 635 nm (AID 1127).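 Also: z combines 667 nm emission intensity with signal-to-noise across three replicate slides.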 The conditions noted are these: ConA-A647 binding fluorescence, higher = more signal.
Sequence of Concanavalin-A (Canavalia ensiformis) (P02866 whole entry, looked up): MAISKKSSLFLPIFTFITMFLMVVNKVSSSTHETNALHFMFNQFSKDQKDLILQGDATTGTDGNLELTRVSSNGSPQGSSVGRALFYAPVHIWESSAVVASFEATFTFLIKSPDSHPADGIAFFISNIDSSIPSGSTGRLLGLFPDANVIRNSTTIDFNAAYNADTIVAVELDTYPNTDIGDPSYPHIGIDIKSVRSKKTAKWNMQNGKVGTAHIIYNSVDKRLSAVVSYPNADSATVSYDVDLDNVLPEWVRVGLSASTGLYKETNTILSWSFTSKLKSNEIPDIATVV
Experiment [9] in a line: anti-His antibody binders, primary screen, artefact control for SMM control protein annotation, biochemical, small-molecule microarray, 635 nm fluorescence (AID 1128).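 Also: score merges feature fluorescence with signal-to-noise for each printed compound spot.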 The conditions noted are these: anti-His Alexa647 antibody binding, higher = more signal.
In experiment [10] the test system is Human papillomavirus type 1a E7 protein (residues 1-88). The experiment is described as follows: HPV1a E7 small-molecule binders, primary screen, biochemical, small-molecule microarray, residues 1-88, 635 nm (AID 1129). Conditions: small-molecule microarray binding, fluorescence 635 nm; higher = more signal.
The target in experiment [11] is Focal adhesion kinase 1 (Homo sapiens) (UniProt Q05397). Put plainly: small-molecule microarray binders of FAK, primary screen, biochemical, 635/667 nm fluorescence, BSA, DTT (AID 1130).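 Also: composite of spot emission at 667 nm and signal to noise over triplicate slides.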 Conditions: PTK2 binding, 635 nm fluorescence, higher = more signal.
Sequence of Focal adhesion kinase 1 (Homo sapiens) (Q05397 whole entry, looked up): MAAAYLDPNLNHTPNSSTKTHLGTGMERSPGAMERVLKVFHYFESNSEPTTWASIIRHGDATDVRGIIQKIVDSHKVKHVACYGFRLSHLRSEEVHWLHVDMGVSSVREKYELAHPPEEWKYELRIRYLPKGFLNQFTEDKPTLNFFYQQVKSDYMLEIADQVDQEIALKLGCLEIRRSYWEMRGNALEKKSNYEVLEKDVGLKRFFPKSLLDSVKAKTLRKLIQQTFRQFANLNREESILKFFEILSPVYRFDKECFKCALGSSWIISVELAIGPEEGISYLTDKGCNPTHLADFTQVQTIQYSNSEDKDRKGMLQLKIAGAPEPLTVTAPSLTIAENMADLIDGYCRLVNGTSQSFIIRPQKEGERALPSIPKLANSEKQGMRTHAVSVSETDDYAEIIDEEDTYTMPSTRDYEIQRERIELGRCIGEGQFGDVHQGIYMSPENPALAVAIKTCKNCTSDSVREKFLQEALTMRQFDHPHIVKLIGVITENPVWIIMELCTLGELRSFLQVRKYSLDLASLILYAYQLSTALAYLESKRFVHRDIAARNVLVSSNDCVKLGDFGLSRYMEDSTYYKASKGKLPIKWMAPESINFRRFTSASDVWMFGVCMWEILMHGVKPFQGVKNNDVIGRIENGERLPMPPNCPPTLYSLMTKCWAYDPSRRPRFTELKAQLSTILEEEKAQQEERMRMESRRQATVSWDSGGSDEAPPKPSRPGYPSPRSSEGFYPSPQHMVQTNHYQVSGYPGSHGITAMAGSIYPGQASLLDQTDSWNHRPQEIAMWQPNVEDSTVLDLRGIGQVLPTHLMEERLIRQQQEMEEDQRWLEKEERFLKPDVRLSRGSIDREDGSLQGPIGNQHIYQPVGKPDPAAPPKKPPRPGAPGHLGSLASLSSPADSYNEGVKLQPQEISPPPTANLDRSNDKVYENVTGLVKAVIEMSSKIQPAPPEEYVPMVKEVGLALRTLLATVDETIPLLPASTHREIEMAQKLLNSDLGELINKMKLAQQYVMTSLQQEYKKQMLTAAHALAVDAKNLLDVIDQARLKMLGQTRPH
In experiment [12] the test system is Fibrinogen (Alexa647-labelled). The experiment is described as follows: fibrinogen binders on compound microarrays, profiling panel, artefact control for SMM control-protein annotation, biochemical, small-molecule microarray, 635/667 nm fluorescence (AID 1131).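 Also: z-score merges 667 nm fluorescence with per-spot signal-to-noise over triplicate slides.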 Conditions: fibrinogen-A647 binding fluorescence, higher = more signal.
The target of experiment [13] is Follistatin (Homo sapiens) (UniProt P19883). The experiment is described as follows: follistatin binders on small-molecule microarrays, primary screen, biochemical, small-molecule microarray, 635/667 nm fluorescence (AID 1132). Conditions: FST binding, 635 nm fluorescence, higher = more signal.
Sequence of Follistatin (Homo sapiens) (P19883 whole entry, looked up): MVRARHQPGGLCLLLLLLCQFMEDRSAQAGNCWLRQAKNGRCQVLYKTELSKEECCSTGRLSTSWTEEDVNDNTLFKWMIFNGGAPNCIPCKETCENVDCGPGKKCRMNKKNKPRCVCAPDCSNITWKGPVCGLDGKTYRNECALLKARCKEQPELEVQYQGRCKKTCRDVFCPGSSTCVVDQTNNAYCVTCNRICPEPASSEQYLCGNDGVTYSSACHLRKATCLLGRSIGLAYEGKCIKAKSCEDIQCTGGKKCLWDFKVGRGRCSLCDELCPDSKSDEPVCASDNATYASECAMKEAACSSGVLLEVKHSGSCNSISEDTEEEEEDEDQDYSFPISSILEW
The target in experiment [14] is Fibroblast growth factor 2 (Homo sapiens) (UniProt P09038). Put plainly: FGF2 binders on small-molecule microarrays, primary screen, biochemical, small-molecule microarray, 635/667 nm fluorescence (AID 1133). The conditions noted are these: small-molecule microarray binding, FGF2, fluorescence 635/667; higher = more signal.
Sequence of Fibroblast growth factor 2 (Homo sapiens) (P09038 whole entry, looked up): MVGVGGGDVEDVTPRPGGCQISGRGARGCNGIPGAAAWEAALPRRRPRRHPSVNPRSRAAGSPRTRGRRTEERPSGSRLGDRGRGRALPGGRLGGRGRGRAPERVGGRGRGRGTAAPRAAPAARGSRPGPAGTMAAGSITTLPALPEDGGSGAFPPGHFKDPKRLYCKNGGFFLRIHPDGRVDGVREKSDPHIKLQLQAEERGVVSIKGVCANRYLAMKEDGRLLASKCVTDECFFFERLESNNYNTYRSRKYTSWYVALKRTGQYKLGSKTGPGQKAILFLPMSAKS
Experiment [15] in a line: mitochondrial membrane potential change in A549 cells, profiling panel, cell-based, JC-1 fluorescence, basal, 24 h, 100 nL (AID 1138).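 Also: A549 lung adenocarcinoma cells under basal conditions with no added stimulus; test concentration not given here.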 Conditions: higher = more signal.
For another experiment, the system named is Lefty1. The experiment is described as follows: Lefty1 binders on small-molecule microarrays, primary screen, biochemical, small-molecule microarray, 635/667 nm fluorescence (AID 1139). The conditions noted are these: small-molecule microarray binding, fluorescence 635/667; higher = more signal.
In experiment [16] the test system is wheat germ agglutinin (Triticum aestivum), Alexa647-labelled. Put plainly: wheat germ agglutinin binders on compound microarrays, profiling panel, artefact control for SMM control-protein annotation, biochemical, small-molecule microarray, 635/667 nm fluorescence (AID 1140).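 Also: score merges 667 nm feature emission with signal to noise over triplicate slides.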 Conditions: WGA-A647 binding, 635 nm fluorescence, higher = more signal.
Experiment [17] concerns the target Luciferin 4-monooxygenase (Photinus pyralis) (UniProt P08659). The experiment is described as follows: firefly luciferase enzyme inhibitors, primary screen, biochemical, luminescence, purified enzyme, 2006 set (AID 1141).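 Also: cell-free assay with purified firefly luciferase at 100 ng per well in PBS; test concentration not given here.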 The conditions noted are these: SteadyGlo luminescence, 30 min, higher = more signal, called active from +8 up or from −8 down.

Sequence of Luciferin 4-monooxygenase (Photinus pyralis) (P08659 whole entry, looked up): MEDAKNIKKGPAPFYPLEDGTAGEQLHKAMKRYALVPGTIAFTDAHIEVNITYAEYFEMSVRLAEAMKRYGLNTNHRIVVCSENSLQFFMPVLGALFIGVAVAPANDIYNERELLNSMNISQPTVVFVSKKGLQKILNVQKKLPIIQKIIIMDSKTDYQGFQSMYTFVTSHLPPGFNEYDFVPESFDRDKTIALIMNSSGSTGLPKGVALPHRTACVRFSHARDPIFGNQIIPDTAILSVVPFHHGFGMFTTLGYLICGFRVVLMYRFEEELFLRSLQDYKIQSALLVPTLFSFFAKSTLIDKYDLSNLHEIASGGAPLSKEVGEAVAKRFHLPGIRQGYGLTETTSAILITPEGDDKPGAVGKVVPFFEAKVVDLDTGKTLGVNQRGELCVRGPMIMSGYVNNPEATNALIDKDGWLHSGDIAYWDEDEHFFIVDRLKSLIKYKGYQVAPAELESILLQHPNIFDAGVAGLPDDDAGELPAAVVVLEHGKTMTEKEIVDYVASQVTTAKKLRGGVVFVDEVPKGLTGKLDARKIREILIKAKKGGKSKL

For `CCC1=C2CN(Cc3ccccc3Br)[C@@H]([C@@H](O)Cc3ccccc3)C2C=CCC1` (stereo not given in full), the composite z-score was 0.714 with Albumin (Bos taurus); -0.0277 in [2]; -0.123 in experiment [3]; 0.366 in experiment [4]; 1.01 in [5]; -0.0566 in [6]. The composite z-score with Sam68 (KHDRBS1) turned out to be 1.3; in experiment [7] it was 0.611; in experiment [8], 0.646; in experiment [9], 1.23; in [10], 1.13; in experiment [11] it was 0.172. Further, the composite z-score in [12] was determined as 0.455; in experiment [13], 0.651; in experiment [14] it was 0.209; in the experiment with Lefty1, 1.25; in experiment [16], 0.291. The composite Z-score in experiment [1] is 1.22 (inactive). Moreover, the values for the z-score in experiment [15] and in experiment [17] were -0.7 and -0.852 (inactive), respectively.

Take `Cc1cc(C)c(C(O)C2C=CC3C(=O)N(C)C(=O)C3N2N2CCCCC2)c(C)c1` (stereo not given): the composite z-score with Albumin (Bos taurus) stood at 0.477; in experiment [2] it was 0.364; in experiment [3], 0.192; in [4], 0.74; in experiment [5], 1.81; in experiment [6] it was 0.83. The composite z-score in the experiment with Sam68 (KHDRBS1) is 1.29; in experiment [7], 0.245; in experiment [8], 1.15; in experiment [9], 2.16; in [10], 1.18; in experiment [11], -0.193. Besides, the composite z-score in experiment [12] was 0.985; in [13], 1.28; in experiment [14], 0.994; with Lefty1, -0.0675; in [16], 0.799. The composite Z-score in experiment [1] is 1.16 (inactive). Besides, the z-score is 0.85 in experiment [15] and 0.915 (inactive) in experiment [17].

Consider `CC(=O)NCCCC[C@@H]1NC(=O)[C@H]2C[C@@H](C(=O)NCCCCCCN(C)C)[C@@H](c3cccc(OCCO)c3)N2C1=O`, for which the composite z-score was -1.13 with Albumin (Bos taurus); 0.259 in experiment [2]; 0.075 in experiment [3]; 0.694 in experiment [4]; 1.73 in experiment [5]; 1.09 in experiment [6]. The composite z-score in the experiment on Sam68 (KHDRBS1) came out at 1.32; in [7] it was 1.43; in experiment [8] it was 1.16; in experiment [9], 2.66; in experiment [10] it was 1.2; in [11] it was 1.15. Moreover, the composite z-score amounted to 0.478 in experiment [12]; 1.37 in experiment [13]; 1.33 in experiment [14]; 1.57 in the experiment with Lefty1; 0.797 in experiment [16]. Moreover, in experiment [1], the composite Z-score was 3.25 (inactive). For the same compound, the figures for the z-score in experiment [15] and in [17] were -0.153 and -0.805 (inactive), respectively.

Turning to `CCOC(=O)C1=CC[C@@H](c2ccc(-c3ccc(OCc4ccccc4)cc3)c(OC)c2)N(S(=O)(=O)c2ccc(C)cc2)[C@H]1c1ccccc1`, the composite z-score in the experiment with Albumin (Bos taurus) is 0.713; in experiment [2], 0.349; in experiment [3] it was -0.146; in experiment [4], 0.469; in experiment [5], 1.64; in experiment [6], 0.87. Besides, the composite z-score is 1.24 with Sam68 (KHDRBS1); 0.0693 in experiment [7]; 1.13 in experiment [8]; 1.07 in [9]; 1.2 in experiment [10]; -0.0822 in experiment [11]. The composite z-score in experiment [12] worked out at 0.978; in [13] it was 1.2; in [14], 0.275; with Lefty1, 0.329; in [16], 1.05. In experiment [1], the composite Z-score was 1.53 (inactive). Moreover, the z-score is 1.63 in experiment [15] and -3.26 (inactive) in experiment [17].

Regarding `O=C(O)[C@@H]1Cc2c([nH]c3ccccc23)[C@@H](c2ccccc2)N1`, the composite z-score in the experiment with Albumin (Bos taurus) is 0.118; in experiment [2] it was -0.082; in experiment [3], -0.0148; in [4], -0.0448; in experiment [5], 0.319; in [6], -0.0124. Also, the composite z-score is -0.188 in the experiment on Sam68 (KHDRBS1); 0.379 in experiment [7]; 0.813 in experiment [8]; 0.247 in experiment [9]; 0.299 in experiment [10]; 0.948 in experiment [11]. Further, the composite z-score in experiment [12] was 0.651; in experiment [13], 0.607; in [14] it was 0.197; in the experiment with Lefty1, 0.244; in [16], 0.0252. For the same compound, in experiment [1], the composite Z-score is 0.756 (inactive). The z-score in experiment [15] was 0.375; in experiment [17] it was -0.0866 (inactive).
